This note sets out measurements from PubChem BioAssay AID777 (Sanford-Burnham Center for Chemical Genomics, 2007).

About 19,000 (20%) of roughly 96,000 compounds were called active.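 How the source made its calls: active means blocking of liver enzyme CYP2C9 beyond about 50% at 5 µM (limit read from the data); inactive means the rest.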 Only a sample is shown.

Sequence of Cytochrome P450 2C9 (Homo sapiens) (P11712 whole entry, looked up): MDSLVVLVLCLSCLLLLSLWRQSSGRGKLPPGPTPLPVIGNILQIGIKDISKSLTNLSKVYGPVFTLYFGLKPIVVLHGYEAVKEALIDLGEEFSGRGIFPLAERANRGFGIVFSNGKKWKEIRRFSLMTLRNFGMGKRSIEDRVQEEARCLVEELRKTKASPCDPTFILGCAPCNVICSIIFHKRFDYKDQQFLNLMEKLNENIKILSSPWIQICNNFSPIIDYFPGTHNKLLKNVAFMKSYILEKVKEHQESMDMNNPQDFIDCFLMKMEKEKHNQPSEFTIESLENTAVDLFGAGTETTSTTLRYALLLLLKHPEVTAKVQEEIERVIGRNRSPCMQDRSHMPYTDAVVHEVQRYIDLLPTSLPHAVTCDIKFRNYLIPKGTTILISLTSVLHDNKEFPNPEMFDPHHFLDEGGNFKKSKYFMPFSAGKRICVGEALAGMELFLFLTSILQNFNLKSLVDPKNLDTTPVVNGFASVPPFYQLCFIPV

The test addresses Cytochrome P450 2C9 (Homo sapiens) (UniProt P11712). The test is described as follows: blockers of cytochrome P450 2C9 activity – biochemical, luminescence, ADME assay, primary screen (AID 777). Particulars: CYP2C9 Supersomes, luciferin-H conversion, at 5 µM, hits give high values.
In general, inhibition refers to the drop in the measured response relative to a control, in per cent. With `CC1=CC(=O)C=CC1(C)C(Cl)(Cl)Cl` (stereo not drawn), the inhibition was -5.7% (inactive).

Turning to `Cc1ccc(C(c2nnnn2CS(=O)(=O)c2ccc(C)cc2)N2CCC(C(N)=O)CC2)cc1` (stereo not drawn), the inhibition is 6.2% (inactive).

`COc1cccc2cc(C(=O)N(C)C)c(=O)oc12`: the inhibition was -103% (inactive).

Take `CC(C)CNC(=O)CC(c1ccccc1)c1c(O)ccc2ccccc12` (stereo not drawn): the inhibition is 71.2% (active).

With `Cn1c(-c2ccc(F)cc2)cnc1SCC(=O)NCc1ccco1`, the inhibition was 9.5% (inactive).

With `CCc1ccccc1NC(=O)c1cccs1`, the inhibition was -6.7% (inactive).

Turning to `Cc1cccn2c(=O)c(/C=C(\C#N)S(=O)(=O)c3ccc(Cl)cc3)c(N3CCC(C(N)=O)CC3)nc12`, the inhibition is 96.9% (active).

In the case of `COc1ccc2c(c1)SC(C)CC2=O` (stereo not drawn), the inhibition was 12.7% (inactive).

Take `Cc1ccc(S(=O)(=O)n2nc(OC(=O)C(C)(C)C)cc2N)cc1`: the inhibition is 50.4% (active).

Consider `CCOc1ccc(CN(Cc2ccco2)S(=O)(=O)c2ccc(-n3cnnn3)c(OC)c2)cc1`, for which the inhibition was 65.1% (active).

On to `Cc1cc(C)c2c(c1)cc(C)c1nnc(SCC(=O)Nc3cc(C)on3)n12`, for which the inhibition was 10.5% (inactive).

As to `COc1cccc(C(CC(=O)NCCN2CCOCC2)NS(=O)(=O)c2ccc(C)cc2)c1OC` (stereo not drawn), the inhibition is -7.3% (inactive).

Consider `O=C(CCSCCc1ccccn1)Nc1nccs1`, for which the inhibition was 81% (active).

As to `O=C(COC(=O)c1n[nH]c2ccccc12)NCc1ccccc1`, the inhibition is 41.3% (inactive).

For `O=C(c1cn(-c2ccccc2)nc1-c1cccnc1)N1CCCCC1`, the inhibition was 52.5% (active).

`CCc1cc(Br)ccc1NC(=O)C1CCCO1` (stereo not drawn): the inhibition is -2.1% (inactive).

For `Cc1ccc(/C=N\n2c(-c3ccccc3)n[nH]c2=S)s1`, the inhibition was 13.6% (inactive).

Turning to `CCOc1cccc(=O)c2c(C)n(CC3CCCO3)c(C)c12` (stereo not drawn), the inhibition was 59.7% (active).

`O=C1c2cccc3cccc(c23)N1CN1CCN(c2ccccn2)CC1`: the inhibition is -43% (inactive).

As to `COc1ccc(NC(=O)Nc2ccc3nc(C)c(C)nc3c2)cc1`, the inhibition was 18.7% (inactive).

For `Cc1ccc(N2C(=O)c3ccccc3C2(O)c2ncc[nH]2)cc1` (stereo not drawn), the inhibition is -0.7% (inactive).

For the compound `Cc1c(C#N)c(NC(=O)c2ccccc2)n(Cc2ccccc2)c1C`, the inhibition is 60.7% (active).

In the case of `O=C(O)CSC(NC(=O)c1cccnc1)(C(F)(F)F)C(F)(F)F`, the inhibition was 3.1% (inactive).

Take `CCOc1ccc(-c2nnn(CC(=O)N3CCN(c4ccc(OC)cc4)CC3)n2)cc1OCC`: the inhibition is 1.7% (inactive).

Regarding `c1ccc(Nc2nc(N3CCOCC3)c3ccccc3n2)cc1`, the inhibition is 56.9% (active).

Turning to `CCOc1ccccc1N(CC(=O)NC1CCCCC1)C(=O)CCCC(=O)Nc1ccccn1`, the inhibition was 79.8% (active).

Take `O=C(NC(c1ccccc1)c1ccccc1)N1CCN(CCO)CC1`: the inhibition was 4% (inactive).

`Cc1cc(C(F)(F)F)nn1CC(=O)N1CCCC1`: the inhibition was 1% (inactive).

Take `CCCC(=O)Nc1nc2ccc(NC(=O)c3cccnc3)cc2s1`: the inhibition was 27.5% (inactive).

With `CC(C)c1ccc(NC(=O)NC2CCCCC2)cc1`, the inhibition was -33.8% (inactive).

With `COc1ccccc1N1CCN(C(=O)CSc2nnc(-c3ccoc3C)o2)CC1`, the inhibition is 25.8% (inactive).

`Cc1ccc(S(=O)(=O)NCc2csc(C)n2)c(C)c1`: the inhibition was 9.2% (inactive).

`O=c1c2ccccc2nc(CSc2nnnn2-c2ccccc2)n1-c1ccccc1`: the inhibition is -6.4% (inactive).

Consider `O=C(/C(=N\O)n1cncn1)c1ccc(Br)cc1Br`, for which the inhibition is 34.9% (inactive).

Regarding `CN(C)CCNC(=O)C(C(=O)c1ccccc1)n1ccccc1=O` (stereo not drawn), the inhibition is -3.6% (inactive).

On to `CC(=O)Nc1ccc(N2CCOCC2)c(C(=O)Nc2cccc(C)c2)c1`, for which the inhibition is 49.6% (inactive).

`CCCCNc1nc2ccccc2nc1NS(=O)(=O)c1cccs1`: the inhibition is 32.1% (inactive).

In the case of `COc1ccc(NS(=O)(=O)c2ccc(NC(=S)NC(=O)CC(C)C)cc2)cc1`, the inhibition is 54.8% (active).

As to `CCC(=O)c1c[nH]c(C(=O)NCC2CCCO2)c1` (stereo not drawn), the inhibition was -7% (inactive).

In the case of `CC1CN(c2nc(-c3ccccc3)nnc2-c2ccccc2)CC(C)O1` (stereo not drawn), the inhibition was 14.1% (inactive).

Turning to `Cc1ccc2[nH]c(=O)c(CN(CCCN(C)C)C(=O)Nc3cccc(Cl)c3)cc2c1`, the inhibition was 1.4% (inactive).

Regarding `COc1ccc(C2CC(c3ccc(C)cc3)Nc3nc(N)nn32)cc1` (stereo not drawn), the inhibition was 27.3% (inactive).

Take `COc1ccc(OCC(=O)N2CCN(C(=O)COc3ccccc3)CC2)cc1`: the inhibition was -2.8% (inactive).

Turning to `COC(=O)c1c(-c2cccs2)csc1NC(=O)CSc1ncnc2sc(C)c(C)c12`, the inhibition was 76.2% (active).

For `CSc1ccc(-c2c(C#N)c(N)nc3c2c(C)nn3-c2ccccc2)cc1`, the inhibition is 17.3% (inactive).

Regarding `COc1ccc(C(=O)NC(=O)CSc2nnc(-c3ccco3)n2-c2ccccc2)cc1`, the inhibition was -13.3% (inactive).

Turning to `CCOC(=O)N1CCN(C(=O)COc2ccc(Cl)cc2C)CC1`, the inhibition is -15.4% (inactive).

Regarding `O=C1N=C2SCCN2/C1=C\c1c(Cl)cccc1Cl`, the inhibition was 8.7% (inactive).

Take `CCOC(=O)C1=C(C)N=c2s/c(=C\C(=O)OC)c(=O)n2C1c1ccc(OC)cc1` (stereo not drawn): the inhibition was 6.6% (inactive).

Regarding `CC(Oc1ccc(-c2ccccc2)c(F)c1)c1ccn(S(=O)(=O)c2cccc3ccccc23)n1` (stereo not drawn), the inhibition was 76.9% (active).

Regarding `CCc1nc(N2CCN(c3nc(C)cc(C)n3)CC2)c2oc3ccccc3c2n1`, the inhibition is 11.3% (inactive).

As for `COc1ccc(-c2noc(-c3cccc(OC)c3OC)n2)cc1OC`, the inhibition was -101% (inactive).

As for `COc1ccc(CCN(C)CCN2C(=O)c3ccccc3C2=O)cc1OC`, the inhibition is -9.6% (inactive).

For the compound `Cc1ccc2c(c1)N(CC(=O)N1CCCc3ccccc31)C(=O)C(C)O2` (stereo not drawn), the inhibition was 22% (inactive).

For `O=C(/C=C/Sc1ncn[nH]1)c1ccc(Cl)cc1`, the inhibition is 10.9% (inactive).

In the case of `COc1cccc(C2/C(=C(/O)c3ccncc3)C(=O)C(=O)N2CCCN(C)C)c1` (stereo not drawn), the inhibition is -17.5% (inactive).

As to `CCOc1[nH]n(-c2ccc(Cl)cc2)c(=O)c1C=Nc1ccc(O)cc1`, the inhibition was 37% (inactive).

With `c1ccc(-n2ncc(-c3nn[nH]n3)n2)cc1`, the inhibition is 46.2% (inactive).

With `COC(=O)N1CN(C(=O)OC)CN(C(=O)OC)C1`, the inhibition was -12.2% (inactive).

As to `O=C(CCOc1ccccc1)NCc1ccccc1`, the inhibition was 6.9% (inactive).

Take `CN(C)C(=O)c1cc(Br)ccc1Cl`: the inhibition was -6.9% (inactive).

For the compound `CCNC(=O)CN(c1ccc(C)cc1)S(=O)(=O)c1ccc(SC)cc1`, the inhibition was 26.9% (inactive).

Take `Nc1c(C(=O)NCc2ccccc2)sc2nc3c(cc12)C(=O)CCC3`: the inhibition was 6% (inactive).
